Molecules are shown by their SMILES. Results filed as inconclusive are left out. Values without a mark were called inactive. Calls of active or inactive are those of the source. Unless noted, the call rests on the fitted dose curve; in most records, active means well fitted curve in the direction sought with a large enough effect in the repeat runs; inconclusive means weak or mixed curves; inactive means no such curve, though single readings can be large; an effect the other way counts as inactive or inconclusive.

The nature of experiment [1]: qHTS assay to identify small molecule antagonists of the thyroid receptor (TR) signaling pathway - cell viability counter screen (AID 743064). Further: nearly all actives have a fitted effect of over 50% in size. Further: potency means the concentration at half of the fitted maximal effect. Put shortly: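 GH3.TRE-Luc rat pituitary cells dosed after 4 hr plating, co-stimulated with T3 at 1 nM final, incubated 23.5 h at 37 C. Viability measured in the same wells by CellTiter-Fluor fluorescence after 30 min further at 37 C.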
For orientation: In qHTS, concentration-response curves come from the screen itself.

Experiment [2] is described as follows: qHTS assay to identify small molecule antagonists of the thyroid receptor (TR) signaling pathway (AID 743065). Further: nearly all actives have a fitted effect of over 55% in size. Further: potency means the concentration at half of the fitted maximal effect. Put shortly: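 GH3.TRE-Luc rat pituitary cells carrying two TR response elements driving luciferase were plated for 4 h, given compound plus 1 nM T3 (final), and incubated 23.5 h at 37 C. ONE-Glo luminescence measured reporter inhibition; CellTiter-Fluor fluorescence tracked cytotoxicity.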

Experiment [3] has as its system thyroid hormone receptor (rat, GH3 cells). In words: qHTS assay to identify small molecule agonists of the thyroid receptor (TR) signaling pathway (AID 743066; calls by dose curve; further: potency means the concentration at half of the fitted maximal effect).
The nature of experiment [4]: qHTS assay to identify small molecule antagonists of the estrogen receptor alpha (ER-alpha) signaling pathway - cell viability counter screen (AID 743074; calls by dose curve;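 further: HEK293 cells carrying ER-alpha-UAS-bla reporter stimulated with 17beta-estradiol; nearly all actives have a fitted effect of over 45% in size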).
Experiment [5] can be described thus: qHTS assay to identify small molecule antagonists of the estrogen receptor alpha (ER-alpha) signaling pathway using the BG1 cell line - cell viability counter screen (AID 743081).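 Further: compound given together with 17beta-estradiol as the ER stimulus; nearly all actives have a fitted effect of over 45% in size.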
The next experiment has as its target Aromatase (Homo sapiens) (UniProt P11511). As to the kind of experiment: qHTS assay to identify aromatase inhibitors (AID 743083). Further: nearly all actives have a fitted effect of over 55% in size. Further: potency means the concentration at half of the fitted maximal effect.
Experiment [6] has as its target Estrogen receptor (Homo sapiens) (UniProt P03372). In words: qHTS assay to identify small molecule agonists of the estrogen receptor alpha (ER-alpha) signaling pathway (AID 743075; calls by dose curve;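 further: HEK293 GripTite cells with ER-alpha and UAS-driven beta-lactamase reporter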).
A short description of experiment [7]: qHTS assay to identify small molecule antagonists of the estrogen receptor alpha (ER-alpha) signaling pathway using the BG1 cell line (AID 743080; calls by dose curve;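 further: BG1 cells stimulated with 17beta-estradiol alongside compound; nearly all actives have a fitted effect of over 25% in size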; further: potency means the concentration at half of the fitted maximal effect). Put shortly:
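Readout is ONE-Glo luminescence, taken 30 min at room temperature after reagent addition, preceded by a CellTiter-Fluor viability read; BG1-Luc-4E2 cells had received compound and 17beta-estradiol for 21.5 h at 37 C.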

In experiment [8] the target is Estrogen receptor (Homo sapiens) (UniProt P03372). In words: qHTS assay to identify small molecule agonists of the estrogen receptor alpha (ER-alpha) signaling pathway using the BG1 cell line (AID 743079). Further: nearly all actives have a fitted effect of over 20% in size. The note with it: BG1Luc4E2 cells, ERE-luciferase agonist, 22 h; at 70.3 µM (top of the series).
Experiment [9] shares this target. In words: qHTS assay to identify small molecule antagonists of the estrogen receptor alpha (ER-alpha) signaling pathway (AID 743069; active means well fitted curve in the direction sought with a large enough effect in the signal ratio in the repeat runs, not every such curve was filed as active; the % refers to the signal ratio). The essentials: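 Estradiol-stimulated ER-alpha-UAS-bla HEK293 cells, 18 hr compound exposure at 37C. LiveBLAzer B/G substrate, 2 hr RT, fluorescence read.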
On the % scale 0 is the no-effect control and ±100 the full control effect.

Sequence of Estrogen receptor (Homo sapiens) (P03372 whole entry, looked up): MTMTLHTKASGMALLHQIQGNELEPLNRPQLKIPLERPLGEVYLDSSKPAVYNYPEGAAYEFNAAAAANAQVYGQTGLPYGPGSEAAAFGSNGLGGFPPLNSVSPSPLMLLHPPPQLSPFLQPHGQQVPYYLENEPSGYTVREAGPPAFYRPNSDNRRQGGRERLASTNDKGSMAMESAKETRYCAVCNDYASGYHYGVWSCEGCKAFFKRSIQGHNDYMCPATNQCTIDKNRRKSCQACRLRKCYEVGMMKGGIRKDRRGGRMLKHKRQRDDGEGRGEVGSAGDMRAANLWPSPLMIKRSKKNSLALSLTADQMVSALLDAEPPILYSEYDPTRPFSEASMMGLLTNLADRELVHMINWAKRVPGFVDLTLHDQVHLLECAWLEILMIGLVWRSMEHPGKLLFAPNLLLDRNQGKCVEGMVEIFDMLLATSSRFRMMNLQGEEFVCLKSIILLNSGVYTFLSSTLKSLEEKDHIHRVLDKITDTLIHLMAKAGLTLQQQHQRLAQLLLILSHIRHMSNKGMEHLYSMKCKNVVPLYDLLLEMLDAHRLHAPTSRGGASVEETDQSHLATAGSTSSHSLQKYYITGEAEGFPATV
Sequence of Aromatase (Homo sapiens) (P11511 whole entry, looked up): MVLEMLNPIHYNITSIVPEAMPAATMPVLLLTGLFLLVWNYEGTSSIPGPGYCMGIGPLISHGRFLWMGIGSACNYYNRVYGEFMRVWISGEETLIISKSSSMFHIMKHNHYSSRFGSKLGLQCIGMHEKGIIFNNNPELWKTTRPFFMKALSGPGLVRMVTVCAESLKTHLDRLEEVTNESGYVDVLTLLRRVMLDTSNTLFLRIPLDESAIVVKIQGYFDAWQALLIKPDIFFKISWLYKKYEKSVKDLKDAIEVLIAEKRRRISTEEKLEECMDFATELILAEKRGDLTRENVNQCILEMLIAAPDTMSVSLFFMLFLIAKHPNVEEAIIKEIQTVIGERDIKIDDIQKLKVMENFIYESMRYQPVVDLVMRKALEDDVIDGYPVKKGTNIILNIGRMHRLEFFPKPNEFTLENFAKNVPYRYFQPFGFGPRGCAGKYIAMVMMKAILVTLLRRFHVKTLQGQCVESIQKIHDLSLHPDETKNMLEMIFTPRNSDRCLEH

As for `[As]#[In]`, the Potency result (in experiment [1]; in experiment [2]; in experiment [3]; in experiment [5]; with Aromatase (Homo sapiens)) was “inactive” throughout. For the same molecule, the molecule was called inactive in experiment [4].
Turning to `CC(C)(C)C(=O)C(Oc1ccc(Cl)cc1)n1cncn1` (stereo not given), the Potency entry in [1], in experiment [2], in experiment [3] and in [5] was “inactive” throughout. The molecule was classed as inactive in experiment [4]. For the same molecule, the Potency in the experiment with Aromatase (Homo sapiens) was 54.4 µM (active).
Regarding `CC(COc1ccc(Oc2ccccc2)cc1)Oc1ccccn1` (stereo not given), the Potency result (in experiment [1]; in [2]; in experiment [3]; in experiment [5]; with Aromatase (Homo sapiens)) was “inactive” in each case. Also, in experiment [4], the call was inactive.
Regarding `ClCCOCOCCCl`, the Potency result (in experiment [1]; in [2]; in [3]; in [5]; with Aromatase (Homo sapiens)) was “inactive” throughout. In experiment [4], the result was inactive.
In the case of `COc1cc(OC)nc(Sc2cccc(Cl)c2C(=O)O)n1`, the Potency entry (in [1]; in [2]; in [3]; in experiment [5]; with Aromatase (Homo sapiens)) was “inactive” each time. In addition, in [4], the molecule was classed as inactive.
Turning to `CCS(=O)(=O)CCSP(=O)(OC)OC`, the Potency entry (in experiment [1]; in experiment [2]; in experiment [3]; in [5]; with Aromatase (Homo sapiens)) was “inactive” in each case. The molecule was classed as inactive in experiment [4].
Consider `CNC(=O)Oc1cccc(C(C)C)c1`, for which the Potency entry (in experiment [1]; in experiment [2]; in [3]; in experiment [5]; with Aromatase (Homo sapiens)) was “inactive” in each case. The molecule was called inactive in experiment [4].
On to `O=[N+]([O-])c1cccc2c([N+](=O)[O-])cccc12`, for which the Potency entry (in [1]; in [2]; in experiment [3]; in experiment [5]; with Aromatase (Homo sapiens)) was “inactive” in each case. For the same molecule, the molecule was called inactive in [4].
Turning to `C[C@]12CC[C@H]3[C@@H](CC=C4C[C@@H](O)CC[C@@]43C)[C@@H]1CC[C@@H]2O`, the Potency result (in experiment [1]; in experiment [2]; in experiment [3]; in experiment [5]; in the experiment with Aromatase (Homo sapiens)) was “inactive” each time. For the same molecule, in experiment [4], the molecule was called inactive.
For `CC(N)=S`, the Potency result (in experiment [1]; in experiment [2]; in experiment [3]; in experiment [5]; in the experiment with Aromatase (Homo sapiens)) was “inactive” in each case. Moreover, in experiment [4], the molecule was called inactive.
As for `CC1(C)COP(Oc2ccccc2)OC1`, the Potency entry (in [1]; in experiment [2]; in [5]; with Aromatase (Homo sapiens)) was “inactive” each time. The Potency in experiment [3] is 54.5 µM (active). In [4], the call was inactive.
`CCOP(=O)(OCC)OP(=O)(OCC)OCC`: the Potency entry (in [1]; in [2]; in [3]; in experiment [5]; with Aromatase (Homo sapiens)) was “inactive” each time. Further, the outcome in experiment [4] was inactive.
Turning to `CCC(C)(C)c1cc(-n2nc3ccccc3n2)c(O)c(C(C)(C)CC)c1`, the Potency result (in experiment [1]; in [2]; in experiment [3]; in experiment [5]; in the experiment with Aromatase (Homo sapiens)) was “inactive” in each case. Further, in experiment [4], the result was inactive.
As to `CC(C1CC1)C(O)(Cn1cncn1)c1ccc(Cl)cc1` (stereo not given), the Potency entry in [1], in experiment [2], in [3] and in experiment [5] was “inactive” each time. Further, the call in [4] was inactive. Moreover, the Potency in the experiment with Aromatase (Homo sapiens) was 24.2 µM (active).
On to `CN1CCN(C(=O)O[C@H]2c3nccnc3C(=O)N2c2ccc(Cl)cn2)CC1`, for which the Potency entry (in experiment [1]; in experiment [2]; in [3]; in experiment [5]; in the experiment with Aromatase (Homo sapiens)) was “inactive” each time. In experiment [4], the outcome was inactive.
Consider `CCCCOC(=O)c1ccccc1C(=O)O`, for which the Potency result (in experiment [1]; in experiment [2]; in experiment [3]; in experiment [5]; with Aromatase (Homo sapiens)) was “inactive” in each case. In [4], the molecule was called inactive.
Regarding `CC(C)(C)OC(=O)c1ncn2c1[C@@H]1CCCN1C(=O)c1c(Br)cccc1-2`, the Potency result (in [1]; in [2]; in experiment [3]; in experiment [5]; with Aromatase (Homo sapiens)) was “inactive” throughout. Moreover, the call in experiment [4] was inactive.
Take `O=[N+]([O-])c1cccc(O)c1`: the Potency entry (in [1]; in experiment [2]; in experiment [3]; in experiment [5]; with Aromatase (Homo sapiens)) was “inactive” in each case. For the same molecule, the molecule was called inactive in experiment [4].
`CC1CCC(=O)O1` (stereo not given): the Potency result in [1], in [2], in experiment [3] and in experiment [5] was “inactive” throughout. The outcome in experiment [4] was inactive.
With `O=C(CCN1CC1)OCC(CO)(COC(=O)CCN1CC1)COC(=O)CCN1CC1`, the Potency result (in experiment [1]; in experiment [2]; in experiment [3]; in experiment [5]; in the experiment with Aromatase (Homo sapiens)) was “inactive” each time. Besides, the outcome in experiment [4] was inactive.
Consider `ClCC(Cl)Cl`, for which the Potency result (in [1]; in [2]; in experiment [3]; in [5]; with Aromatase (Homo sapiens)) was “inactive” in each case. The result in experiment [4] was inactive.
As to `CCCSC(=O)N(CCC)CCC`, the Potency result (in experiment [1]; in experiment [2]; in [3]; in experiment [5]; with Aromatase (Homo sapiens)) was “inactive” in each case. In experiment [4], the molecule was called inactive.
Consider `Nc1n[nH]c(N)n1`, for which the Potency result (in [1]; in experiment [2]; in experiment [3]; in experiment [5]; with Aromatase (Homo sapiens)) was “inactive” throughout. Besides, in experiment [4], the outcome was inactive.
As for `COC(=O)c1ccccc1S(=O)(=O)NC(=O)Nc1nc(C)cc(C)n1`, the Potency result (in [1]; in experiment [2]; in [3]; in experiment [5]; in the experiment with Aromatase (Homo sapiens)) was “inactive” throughout. In experiment [4], the molecule was classed as inactive.
For the molecule `CC(C=O)Cc1ccc2c(c1)OCO2` (stereo not given), the Potency result (in experiment [1]; in experiment [2]; in experiment [3]; in experiment [5]; with Aromatase (Homo sapiens)) was “inactive” each time. In addition, the outcome in experiment [4] was inactive.
As for `COC(=O)COc1ccc(Cl)cc1Cl`, the Potency entry in experiment [1], in experiment [2], in experiment [3] and in experiment [5] was “inactive” throughout. Besides, the molecule was called inactive in experiment [4].
Turning to `Cc1cnc[nH]1`, the Potency entry (in [1]; in experiment [2]; in experiment [3]; in experiment [5]; with Aromatase (Homo sapiens)) was “inactive” throughout. Moreover, the molecule was called inactive in experiment [4].
For the molecule `CC(C)[N+](=O)[O-]`, the Potency entry (in experiment [1]; in [2]; in experiment [3]; in experiment [5]; with Aromatase (Homo sapiens)) was “inactive” in each case. For the same molecule, the call in experiment [4] was inactive.
`COCC(=O)N(c1c(C)cccc1C)N1CCOC1=O`: the Potency entry (in experiment [1]; in experiment [2]; in [3]; in [5]; with Aromatase (Homo sapiens)) was “inactive” throughout. For the same molecule, the call in [4] was inactive.
`CNC(=O)Oc1c(C(C)(C)C)cc(C)cc1C(C)(C)C`: the Potency entry (in [1]; in [2]; in experiment [3]; in experiment [5]; in the experiment with Aromatase (Homo sapiens)) was “inactive” each time. The molecule was classed as inactive in experiment [4].
`O=NN1CCCCC1`: the Potency entry (in experiment [1]; in experiment [2]; in experiment [3]; in experiment [5]; in the experiment with Aromatase (Homo sapiens)) was “inactive” in each case. Besides, the result in experiment [4] was inactive.
As to `CN/C(=N\[N+](=O)[O-])NCC1CCOC1` (stereo not given), the Potency result (in experiment [1]; in experiment [2]; in [3]; in experiment [5]; with Aromatase (Homo sapiens)) was “inactive” in each case. In addition, the outcome in [4] was inactive.
On to `COC(C)(C)C`, for which the Potency result (in experiment [1]; in experiment [2]; in experiment [3]; in experiment [5]; in the experiment with Aromatase (Homo sapiens)) was “inactive” each time. Also, the outcome in experiment [4] was inactive.
On to `C=CCC1=C(C)[C@@H](OC(=O)[C@@H]2[C@@H](C=C(C)C)C2(C)C)CC1=O`, for which the Potency is 61.1 µM (active) in [1], 61.1 µM (active) in [2] and 54.5 µM (active) in [7]. Also, the result in [4] was inactive. Further, the Potency entry in experiment [6] and in experiment [5] was “inactive” each time.
As for `Cc1cc(C)c(C(=O)P(=O)(C(=O)c2c(C)cc(C)cc2C)c2ccccc2)c(C)c1`, the Potency entry (in experiment [1]; in experiment [2]; in [3]; in [7]; in [5]; with Aromatase (Homo sapiens)) was “inactive” in each case. For the same molecule, in [8], the activation is 37.1%.
On to `Clc1cccc(N2CCNCC2)c1`, for which the Potency entry in [1], in [3], in experiment [9], in [6], in experiment [7] and in experiment [5] was “inactive” throughout. The Potency result with Aromatase (Homo sapiens) was “inactive”. In addition, in [4], the outcome was inactive. For the same molecule, in experiment [8], the activation was 10.2%.
On to `CN1C(=S)CN=C(c2ccccc2)c2cc(Cl)ccc21`, for which the Potency result (in [1]; in [3]; in [6]; in experiment [5]; in the experiment with Aromatase (Homo sapiens)) was “inactive” throughout. Also, the molecule was classed as inactive in experiment [4]. Besides, the Potency in experiment [7] was 13.3 µM (active).

The record behind these values is PubChem BioAssay (Tox21).
